Bioassay records from PubChem BioAssay.
Shown is part of a subset that was picked to be rich in hits.
FECH inh: blocks human mitochondrial ferrochelatase activity; purified FECH, Ni-mesoporphyrin absorbance 550 nm; P22830; AID 1671448; calls only at 10 µM (by protocol); actives 3.3% (n = 20,000);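 active means enzyme reaction rate more than 3 SD below the solvent-only control wells on the same plate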;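 further: lower slope than DMSO wells means FECH inhibition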
Target sequence (P22830 whole entry, looked up): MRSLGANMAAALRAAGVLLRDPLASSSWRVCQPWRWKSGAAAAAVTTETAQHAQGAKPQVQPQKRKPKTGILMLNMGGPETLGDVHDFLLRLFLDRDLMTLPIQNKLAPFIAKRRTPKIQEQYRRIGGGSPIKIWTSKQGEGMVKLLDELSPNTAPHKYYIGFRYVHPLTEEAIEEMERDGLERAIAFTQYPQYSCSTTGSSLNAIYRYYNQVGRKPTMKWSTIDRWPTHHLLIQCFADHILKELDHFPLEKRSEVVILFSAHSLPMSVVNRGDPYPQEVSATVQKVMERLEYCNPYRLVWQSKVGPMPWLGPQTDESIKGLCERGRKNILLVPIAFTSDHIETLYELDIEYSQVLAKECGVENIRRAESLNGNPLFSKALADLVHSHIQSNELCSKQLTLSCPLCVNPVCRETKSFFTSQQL
An asterisk follows results filed as active; i = inactive; + = active, no number.

SMILES | FECH inh
Cc1oc(-c2ccccc2Cl)cc1C(=O)NCCc1cnc[nH]1 | +
CNc1ncc(-c2cc(C(=O)N3CCN(C)C(=O)C3C)c3ccc(F)cc3n2)cn1 (centres undefined) | i
COC(=O)[C@H](C)NC(=O)c1oc2cc(OC)ccc2c1C | i
CCn1c(=O)n(Cc2cccc(Cl)c2)c(=O)c2cnc(-c3ccc(OC)cc3)nc21 | +
CSc1nc(-c2ccc(C)cc2)c(C#N)c(N2CCCCC2C)n1 (centres undefined) | i
CCc1ccc(-n2c(CN3CCN(S(=O)(=O)c4ccc(CC)cc4)CC3)nc3cccnc32)cc1 | +
O=c1cc(CNc2ccc(Br)cc2)nc2nc(NCc3ccccc3)[nH]n12 | i
COc1ccc(NC(=O)CCc2nc(-c3cc4ccc(C)cc4[nH]c3=O)no2)c(OC)c1 | i
O=C(NCC1CCCCC1)c1nc[nH]c1C(=O)NCc1ccccc1 | +
CCN1C(SCC(=O)Nc2cc(Cl)c(OC)cc2OC)=NS(=O)(=O)c2ccccc21 | i
COc1ccccc1-n1cc(C(=O)NCCc2cnc[nH]2)cn1 | i
Cc1ccc(C)c(CN2CC(=O)N(Cc3ccc(Cl)cc3)c3ccccc3S2(=O)=O)c1 | +
CCc1ccc(CN(C)C(=O)c2cc(=O)n(C)c(=O)n2C)nc1 | i
Cc1nsc(NC(=O)NCC(c2ccccc2)c2ccccc2)n1 | i
Cc1cccc(Oc2ccc(C(=O)N3CCC4(CC3)NCCNC4=O)cc2)c1 | i
CC(=O)Nc1ccc(-c2nccn2Cc2cnn(-c3ccccc3)c2)cc1 | i
CCc1ccccc1NC(=O)CN1CCN(Cc2ccccc2Cl)S1(=O)=O | i
Cc1cccc(NCc2cc(=O)n3[nH]c(NCc4ccccc4)nc3n2)c1C | i
CS(=O)(=O)N1CCN(c2cc(-c3ccc(F)cc3)ncn2)CC1 | +
Cc1ccc(OCc2cc(=O)n3oc(C)cc3n2)c(NC(=O)c2ccccc2)c1 | i
O=C(O)c1cc(NS(=O)(=O)c2ccc(Cl)c(Cl)c2)cnc1N1CCCCCC1 | i
Cn1c(=O)c(C(=O)N2CCN(C3CCCCC3)CC2)nc2ccccc21 | i
COc1ccc(CNS(=O)(=O)c2ccc(N3C(=O)CCS3(=O)=O)cc2)cc1 | i
CCN1C(SCC(=O)Nc2cc(C)cc(C)c2)=NS(=O)(=O)c2ccccc21 | +
CCc1c(C)nc2ncnn2c1Sc1ccc(NC(=O)Nc2cccc(C(=O)OC)c2)cc1 | i
SMILES | FECH inh
O=C(CN1CCN(Cc2ccccc2F)S1(=O)=O)Nc1ccc(F)c(Cl)c1 | i
COc1ccc(N2C(=O)CCS2(=O)=O)cc1S(=O)(=O)Nc1cc(C)ccc1C | i
Cc1ccc(Nc2nc(NCC(C)O)nc3c2cnn3-c2ccccc2)cc1C (centres undefined) | i
CC1CCCN(C(=O)c2[nH]cnc2C(=O)NC2CCCCC2)C1 (centres undefined) | i
OCC#Cc1ccc(CN2CCc3onc(-c4ccc(Cl)cc4)c3C2)cc1 | i
COc1ccccc1C1CCN(C(=O)CCC(=O)NC2CCCC2)CC1 | i
Cc1c(Cl)cccc1NCc1cc(=O)n2[nH]c(-c3ccc(C(C)(C)C)cc3)nc2n1 | i
COc1ccc(Nc2nc(NCC(C)O)nc3c2cnn3-c2ccccc2)cc1 (centres undefined) | +
CCCc1cc(=O)n2[nH]c(CNc3ccc(F)cc3)nc2n1 | +
Cc1ccc(S(=O)(=O)N(Cc2ccccc2C)c2nc3nc(C)c(Cl)c(C)n3n2)cc1 | i
Cc1cccc(NCc2nc3nc(C)c(Cc4ccc(Cl)cc4)c(=O)n3[nH]2)c1C | +
Cc1cc(C)n2nc(CN(C(=O)c3cccc(Cl)c3)c3ccccc3)nc2n1 | i
CC(C)Cc1ncc2c(n1)CN(C(=O)Cc1cccs1)C2 | i
O=C(Nc1ncns1)c1cccc(CN2CC[C@H](O)C2)c1 | i
CCCn1cnc2nc(CSc3ccccc3NC(=O)c3ccc(Cl)cc3)cc(=O)n21 | +
CCOc1ccccc1CNC(=O)CC1CCN(S(=O)(=O)c2ccccc2)CC1 | i
CCC(CC)n1nc(C)cc1NC(=O)C1=CC(=O)CC(C)(C)O1 | i
CCC(=O)Nc1cccc(C(=O)N(C)Cc2n[nH]c3c2CCCC3)c1 | i
COc1cccc(NC(=O)CSCc2nc(-c3ccc(F)cc3)no2)c1 | i
Cc1ccc(CNc2ncnc3oc4c(c23)CCCC4)o1 | i
COCc1ccc(C(=O)N(Cc2ccccc2Cl)C(C)C)o1 | i
Cc1cc(C)c2[nH]c(=O)c(CN3CCOC4(CNCCOC4)C3)cc2c1 (centres undefined) | i
Cc1oc(-c2cccc(Cl)c2)nc1CSc1nc(-c2cccc(Cl)c2)cc(=O)[nH]1 | i
CCOc1ccc(Nc2nc(N3CCCC3)nc3c2cnn3-c2ccccc2)cc1 | i
Cc1ccc(NC(=O)CN2CCN(Cc3ccc(Cl)cc3)S2(=O)=O)cc1C | i
CNc1cc(C(=O)N2CCC(c3nc4c(C)cccc4[nH]3)CC2)ccn1 | i
CC1CN(c2ccccc2)CCN1Cc1ccc(CN(C)S(C)(=O)=O)o1 (centres undefined) | i
